HSV augment: HSV replication enhancement; HSV replication augmentation in cells, fold increase; maximum fold increase; actives 0.005% (n = 220,000); AID 1956; in the data active = maximum fold increase above about 1.5; tested in PC3 cells
A1 inh: inhibitors of the anti-apoptotic protein A1, read as caspase activation; MEF A1-2A-BIM cells, Caspase-Glo 3/7 luminescence, 3 h; percent of clofoctol response, vehicle zero; caspase activation, % (concentration not given with the values); actives 0.066% (n = 330,000); AID 2462;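 active = over half of replicate activation scores above 10%, or exactly half above 10 with the replicate mean above 10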
GC-A act: GC-A (human) enzyme activation. P16066. activation, % at 10 µM. HEK293 GC-A cells, cGMP TR-FRET, EC30 ANP; 0% at EC30 ANP, 100% saturating ANP. actives 0.14% (n = 370,000); in the data active = activation above about 40%
Efflux pump inh: inhibitors of Candida antifungal efflux pumps expressed in yeast; inhibition, % at 10 µM; AID 485275; S. cerevisiae Candida pump triplex, Nile Red efflux; actives 0.44% (n = 330,000);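 active = plate passing quality check with inhibition over a set limit, or well fluorescence over plate mean plus 4 SD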;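 also: Nile Red retained in pooled yeast measured as flow cytometry median fluorescence; higher means more Nile Red kept so more efflux inhibition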
NPR2 activator: GC-B (human) receptor activation; activation, % at 10 µM; HEK293-GC-B cells, CNP EC30, cGMP TR-FRET; 0% at EC30 CNP, 100% saturating CNP; P20594; actives 0.11% (n = 370,000);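 active = activation at 10 µM reaching about 35% in either raw or pattern-adjusted values, limit read from the data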
Target sequence (P20594 whole entry, looked up): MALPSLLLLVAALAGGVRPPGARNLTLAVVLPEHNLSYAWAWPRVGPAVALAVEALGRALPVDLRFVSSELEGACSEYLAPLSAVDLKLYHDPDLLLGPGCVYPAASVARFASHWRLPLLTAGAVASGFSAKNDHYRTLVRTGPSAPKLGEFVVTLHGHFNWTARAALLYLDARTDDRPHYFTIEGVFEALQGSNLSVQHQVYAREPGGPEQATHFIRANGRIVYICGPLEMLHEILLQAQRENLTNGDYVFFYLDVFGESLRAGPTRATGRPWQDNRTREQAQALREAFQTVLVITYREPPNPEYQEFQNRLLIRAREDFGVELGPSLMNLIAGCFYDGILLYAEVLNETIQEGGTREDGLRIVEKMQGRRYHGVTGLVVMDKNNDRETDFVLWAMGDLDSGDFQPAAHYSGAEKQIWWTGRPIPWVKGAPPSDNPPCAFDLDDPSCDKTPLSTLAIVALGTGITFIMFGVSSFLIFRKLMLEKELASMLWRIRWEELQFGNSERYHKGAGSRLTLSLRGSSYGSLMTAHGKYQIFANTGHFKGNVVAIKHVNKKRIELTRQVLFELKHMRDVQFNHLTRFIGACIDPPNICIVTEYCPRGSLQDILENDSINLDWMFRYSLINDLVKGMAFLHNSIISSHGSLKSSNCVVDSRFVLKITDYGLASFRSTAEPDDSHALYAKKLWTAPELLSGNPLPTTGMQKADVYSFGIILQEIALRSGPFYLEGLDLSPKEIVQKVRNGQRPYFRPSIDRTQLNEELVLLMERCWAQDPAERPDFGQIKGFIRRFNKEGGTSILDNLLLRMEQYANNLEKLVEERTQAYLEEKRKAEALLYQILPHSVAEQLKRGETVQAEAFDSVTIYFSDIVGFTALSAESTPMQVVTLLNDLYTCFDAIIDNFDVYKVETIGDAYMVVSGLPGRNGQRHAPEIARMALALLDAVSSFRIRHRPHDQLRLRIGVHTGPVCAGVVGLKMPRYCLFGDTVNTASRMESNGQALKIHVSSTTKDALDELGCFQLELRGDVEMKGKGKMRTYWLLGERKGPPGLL
H9c2 TAG inh: triacylglycerol accumulation inhibition. H9c2 cells, Nile Red lipid (TAG) fluorescence; cells loaded with 200 µM oleic acid. inhibition, % at 12.5 µM. actives 0.66% (n = 230,000). AID 651582;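 active = pattern-corrected inhibition of lipid staining of at least 50% with the nuclear-stain viability signal not falling by more than 50%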
Cmpd fluor yeast: counter-screen for efflux pump inhibitors: compound fluorescence | actives 4% (n = 1,700) | shares compounds with Efflux pump inh | AID 588517 | S. cerevisiae AD/pABC3, flow cytometry | fluorescence ratio to DMSO, % at 10 µM;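 active = fluorescence ratio to DMSO above its plate's cutoff, the plate mean ratio plus 5 SD, cut at about 210% in these data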;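 also: unstained yeast with no Nile Red so the signal is compound autofluorescence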
CaMdr1 efflux inh: Candida Mdr1 efflux pump inhibition. shares compounds with Efflux pump inh. inhibition, % at 10 µM. actives 1% (n = 1,700). S. cerevisiae AD/CaMDR1, Nile Red efflux, flow cytometry; in the data active = inhibition above about 26%;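 also: higher means more Nile Red retained so more efflux inhibition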
Cdr2 pump inh: Candida Cdr2 efflux pump inhibition | shares compounds with Efflux pump inh | S. cerevisiae AD/CaCDR2, Nile Red retention, flow cytometry | Nile Red retention ratio vs DMSO, % at 10 µM | actives 4% (n = 1,700) | AID 588520; in the data active = Nile Red retention ratio vs DMSO above about 190%;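 also: higher ratio means more blocking of Cdr2 efflux of the dye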
Cdr1 pump inh: blocks the Candida albicans Cdr1 efflux pump in yeast. inhibition, % at 10 µM. shares compounds with Efflux pump inh. actives 1% (n = 1,700). S. cerevisiae AD/CaCDR1, Nile Red efflux, flow cytometry;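 active = inhibition above the screen-wide mean plus twice its standard deviation, cut at about 32% in these data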
TAG conf: confirmation of triacylglycerol accumulation inhibitors. H9c2 lipid accumulation, Nile Red fluorescence; cells loaded with 200 µM oleic acid. actives 71% (n = 990). inhibition, % at 12.5 µM. shares compounds with H9c2 TAG inh;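 active = mean inhibition across replicates of 40% or more; inactive = mean inhibition below 40%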
A number is an active result; 0 = inactive; - = not tested or not shown. Most compounds without a hit are left out; they make up all but 1% or so of the library.

SMILES | HSV augment | A1 inh | GC-A act | Efflux pump inh | NPR2 activator | H9c2 TAG inh | others
N#Cc1ccc(NC(=S)N2Cc3cc(Br)ccc3-n3nncc3C2)cc1 | - | - | 0 | - | 0 | -
CC12CCC3C(CCC4(O)CC(O)CCC34C=O)C1(O)CCC2C1=CC(=O)OC1 (stereo unspecified) | - | - | 0 | - | 0 | 0
COc1cc2c(c(OC)c1OC)-c1ccc(O)cc1C(NC(C)=O)CC2 (stereo unspecified) | - | - | 0 | - | 0 | 52 | TAG conf=58
CC(C)(C)Cc1nnc(NC(=O)COc2ccc(Cl)cc2Cl)o1 | - | - | 0 | - | 0 | -
CC(/C=N/NC(=O)c1n[nH]c2c1CCC2)=C\c1ccccc1 | 0 | 0 | 0 | 0 | 0 | 72 | TAG conf=0
COC(=O)[C@@]1(O)c2c(oc3cccc(O)c3c2=O)C=C[C@H]1O | - | - | 0 | - | 0 | -
COC(=O)C1=C(c2ccc(OCc3ccccc3)cc2)C[C@@H]2CC[C@H]1N2C(=O)NCc1ccccc1OC | - | - | 0 | - | 0 | 0
CC(C)(C)c1cc(O)ccc1O | - | - | 0 | - | 0 | -
CC(C(=O)Nc1ccc(Br)cc1C(=O)c1ccccc1)N1CCCCC1 (stereo unspecified) | 0 | 0 | 0 | 0 | 0 | -
O=C(NCCN1CCC2(CC1)C(=O)NCN2c1ccccc1)c1cccc(F)c1 | - | - | 0 | - | 0 | -
O=C(NC1CN2CCC1CC2)c1cc(-c2ccc(Cl)cc2)nc2ccccc12 (stereo unspecified) | - | - | 0 | - | 0 | -
COCCCn1c(N)c(C(=O)Nc2ccccc2)c2nc3ccccc3nc21 | 0 | 0 | 0 | 0 | 0 | 59 | TAG conf=72
COC(=O)C1=C(c2ccc(OCc3ccccc3)cc2)C[C@@H]2CC[C@H]1N2C(=O)NCc1ccc(OC)c(OC)c1 | - | 0 | 0 | 0 | 0 | 53 | TAG conf=0
COC(=O)C1=C(c2cccc(C#N)c2)C[C@@H]2CC[C@H]1N2C(=O)NCC1CC1 | - | 0 | 0 | 2.5 | 0 | 0 | Cmpd fluor yeast=0;CaMdr1 efflux inh=0;Cdr2 pump inh=0;Cdr1 pump inh=0
COc1ccc(N=Nc2c(O)[nH]c(=S)[nH]c2=O)cc1 | 0 | 0 | 0 | 0 | 0 | 0
COc1cccc(N=Nc2c(O)[nH]c(=S)[nH]c2=O)c1 | 0 | 0 | 0 | 0 | 0 | 57 | TAG conf=47
c1ccc(CCN2CCC3CCNC3C2)cc1 (stereo unspecified) | - | - | 0 | - | 0 | -
COc1ccc(C[C@@H]2c3cc(O)c(OC)cc3CCN2C)cc1O | 0 | 0 | 0 | - | 0 | 68 | TAG conf=0
CC1CCC(NCC(O)c2ccccc2)CC1 (stereo unspecified) | 0 | 0 | 0 | 8.2 | 0 | - | Cmpd fluor yeast=0;CaMdr1 efflux inh=0;Cdr2 pump inh=0;Cdr1 pump inh=0
CC1=CC(=C2C(=O)NC(=O)NC2=O)C=C(C(F)(F)F)N1Cc1ccccc1 | 0 | 0 | 0 | 0 | 0 | 0
Cc1cccc(C2=NCC(=O)N(CC(=O)NCc3ccco3)c3sc4c(c32)CCCC4)c1 | 0 | 0 | 0 | 0 | 0 | -
CC1=CC(=C2C(=O)NC(=S)NC2=O)C=C(C(F)(F)F)N1Cc1ccccc1 | 0 | 0 | 0 | 0 | 0 | 54 | TAG conf=0
CCOC(=O)CC[C@@H]1CC[C@]2(CCCN(Cc3ccncc3)C2)O1 | - | - | 0 | - | 0 | -
COc1ccccc1N | - | - | 0 | - | 0 | -
C/C(=N\N1CCCCC1)c1c(O)[nH]c(=O)[nH]c1=O | - | 0 | 0 | 16 | 0 | 0 | Cmpd fluor yeast=0;CaMdr1 efflux inh=0;Cdr2 pump inh=0;Cdr1 pump inh=0
SMILES | HSV augment | A1 inh | GC-A act | Efflux pump inh | NPR2 activator | H9c2 TAG inh | others
Nc1ccc2ccc3cccc[n+]3c2c1 | - | 0 | 0 | 3.8 | 0 | - | Cmpd fluor yeast=272;CaMdr1 efflux inh=0;Cdr2 pump inh=185;Cdr1 pump inh=0
COc1ccc(C2=NCC(=O)N(CC(=O)NCc3ccco3)c3sc4c(c32)CCCC4)cc1 | 0 | 0 | 0 | 0.8 | 0 | - | Cmpd fluor yeast=0;CaMdr1 efflux inh=0;Cdr2 pump inh=0;Cdr1 pump inh=0
C[C@]12CCC3C(CCC4=CC(O)CC[C@@]43/C=N/O)C1(O)CCC2C1=CC(=O)OC1 (stereo partly specified) | - | 0 | 0 | 20 | 0 | - | Cmpd fluor yeast=0;CaMdr1 efflux inh=0;Cdr2 pump inh=0;Cdr1 pump inh=0
CC(=O)OC12COC1CC(O)C1(C)C(=O)C(O)C3=C(C)C(O)CC(O)(C(OC(=O)c4ccccc4)C21)C3(C)C (stereo unspecified) | - | - | 0 | - | 0 | 65 | TAG conf=85
Cn1cc(P(=S)(c2ccccc2)c2ccccc2)c2ccccc21 | - | - | 0 | - | 0 | -
COc1ccc(NC(=O)N2CCC3(CC2)OCCO3)cc1OC | 0 | 0 | 0 | 11 | 0 | - | Cmpd fluor yeast=0;CaMdr1 efflux inh=0;Cdr2 pump inh=0;Cdr1 pump inh=0
c1ccc(Cc2cnc(N3CCNCC3)nc2)cc1 | - | - | 0 | - | 0 | -
CCOC(=O)c1c(C)n(COCCO)c2ccc(O)cc12 | 0 | 0 | 0 | 7.5 | 0 | - | Cmpd fluor yeast=0;CaMdr1 efflux inh=0;Cdr2 pump inh=0;Cdr1 pump inh=0
C/C(=N\N1CCCCCC1)c1c(O)n(-c2ccccc2)c(=O)[nH]c1=O | 0 | 0 | 0 | 0 | 0 | -

Screening results (PubChem)
